Data reported in PubChem BioAssay AID624330 (Southern Research Specialized Biocontainment Screening …, 2012).
The whole screen tested about 340,000 compounds, of which about 2,100 (0.62%) were called active.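 Rule for the calls: active = first-screen hits whose inhibition reached a set limit at any dose in the follow-up dose series; inconclusive = inhibition above the set first-screen limit but never retested; inactive = the rest.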 Only a sample is shown. Results with a measured potency or affinity are listed apart.

Target: Rac GTPase-activating protein 1 (Homo sapiens) (UniProt Q9H0H5)
Test: MgcRacGAP GTPase-activating activity inhibitors, confirmation, biochemical, ADP Hunter fluorescence, primary and confirmatory (AID 624330);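 note: fluorescence reports GDP produced by GAP-driven GTP hydrolysis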
Conditions: MgcRacGAP-stimulated Rac1 GTP hydrolysis, at 30 µM, stronger effect = higher value, GST-tagged Rac1 F28L mutant substrate

Rac GTPase-activating protein 1 (Homo sapiens), sequence (Q9H0H5 whole entry, looked up): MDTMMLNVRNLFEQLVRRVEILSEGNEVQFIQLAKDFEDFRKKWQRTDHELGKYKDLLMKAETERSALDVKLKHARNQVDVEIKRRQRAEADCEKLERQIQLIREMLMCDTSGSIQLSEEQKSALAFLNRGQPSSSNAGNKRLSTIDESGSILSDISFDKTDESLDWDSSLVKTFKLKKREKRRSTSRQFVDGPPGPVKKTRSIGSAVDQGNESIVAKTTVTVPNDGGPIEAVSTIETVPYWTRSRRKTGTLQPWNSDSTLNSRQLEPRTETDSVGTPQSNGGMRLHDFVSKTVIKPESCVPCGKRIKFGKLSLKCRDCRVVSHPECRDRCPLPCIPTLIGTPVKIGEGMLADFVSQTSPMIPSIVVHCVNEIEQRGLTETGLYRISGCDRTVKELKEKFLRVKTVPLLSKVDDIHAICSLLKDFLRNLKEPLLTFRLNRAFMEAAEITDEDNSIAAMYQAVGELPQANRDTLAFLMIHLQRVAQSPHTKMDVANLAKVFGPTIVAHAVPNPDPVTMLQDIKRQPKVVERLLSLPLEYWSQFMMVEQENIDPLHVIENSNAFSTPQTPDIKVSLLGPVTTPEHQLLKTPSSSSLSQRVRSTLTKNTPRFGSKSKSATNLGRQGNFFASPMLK

inhibition, inactive:
CC(N=c1ccccn1C(=O)Nc1cccc(C(F)(F)F)c1)c1ccco1 (configuration not stated) 2.17%
O=C(CN1CCCCC1)NN(Cc1ccccc1)c1ccccc1 10.1%
CN1CCN(CC(=O)NN(Cc2ccccc2)c2ccccc2)CC1 31.6%
CCN(CC(=O)NC(=O)NCc1ccccc1)Cc1ccccc1 3.08%
CC(C)(O)C(=O)NN(Cc1ccccc1)c1ccccc1 4.09%
CCCc1cc(=O)[nH]c(SCC(=O)c2cc(C)n(CC3CCCO3)c2C)n1 (configuration not stated) 4.29%
Cc1ccc(S(=O)(=O)NC(C)C(=O)N2CCOCCOCCOCCOCC2)cc1 (configuration not stated) 9.08%
CCc1ccc(NC(=O)C2CCN(S(=O)(=O)c3ccc4c(c3)NC(=O)CO4)CC2)cc1 -14%
COc1cc(/C=C2\C(=O)ON=C2c2ccccc2)cc(OC)c1OC 15%
CC(C)n1c2ccccc2c2cc([N+](=O)[O-])ccc21 10.7%
O=C1/C(=C/c2ccc([N+](=O)[O-])cc2)C=C(c2ccccc2)N1c1ccccc1 15.2%
COc1cc(/C=C(/C(=O)O)c2ccc(-c3ccccc3)cc2)cc(OC)c1OC 7.82%
Cn1c(=O)cc(-c2ccccc2)c2ccccc21 5.87%
Cn1c(-c2ccccc2)cc(=O)c2ccccc21 12.4%
CC(=O)Nc1ccc(NC(=O)CSc2nnc(-c3cccs3)n2C)cc1 5.9%
O=C(/C=C/c1cccc([N+](=O)[O-])c1)NCc1ccccc1 2.96%
CCCCOc1cccc(/C=C(\C#N)C(=O)NC2CC2)c1 4.72%
CC(C)(C)OC(=O)C[C@@H]1C/C=C\C[C@@H](CC(=O)N[C@H](CO)Cc2ccccc2)C(=O)N2CCC[C@@H]2COC1=O 4.93%
CN(CCO)c1ncnc2c1sc1nc(N3CCOCC3)c3c(c12)CCC3 13.9%
O=C(CCl)N(c1ccccc1)c1ccccc1 5.65%
Cc1cc(C(=O)NNC(=O)C2CCCC2)c(C)o1 4.19%
Cc1cnc(NC(=O)c2cccs2)s1 0.1%
NC(=O)C[C@H](N)c1cn([C@@H](CC(N)=O)C(=O)N2CCNCC2)nn1 -0.03%
CN(CC1CCCN(CCc2ccc(Cl)cc2)C1)C(=O)C(=O)c1ccco1 (configuration not stated) 6.85%
Cc1ccn2cc(C(=O)N3CCN(c4cnn(-c5ccccc5)c(=O)c4Cl)CC3)nc2c1 2.32%
O=C(NCc1ccccc1)NS(=O)(=O)c1ccccc1Cl 2.6%
CCCCCCCCCCCCCCCC[N+](C)(C)CCl 15.1%
CCCCCCCCCCCCCCCC[N+](C)(C)CC 18.7%
COc1ccc(CNC(=O)C(C)N(Cc2ccco2)C(=O)c2snc(C(N)=O)c2N)cc1 (configuration not stated) -8.32%
COc1ccc(C2CC(c3ccc4ccccc4c3)=NN2C(=O)CSc2ncccn2)cc1 (configuration not stated) 7.23%
C=CCNCC(=O)N1N=C(c2ccc3ccccc3c2)CC1c1ccc(OC)cc1 (configuration not stated) 6.55%
CN(C)CC1CCC/C(=C\c2ccc(OC(=O)c3ccc(Cl)cc3)cc2)C1=O (configuration not stated) 2.37%
COc1ccc(CCNC(=O)CCOc2ccc(C(C)(C)C)cc2)cc1OC 3.35%
Cc1nnc(NC(=O)c2ccco2)s1 4.57%
Cc1ccc(-c2nnc(NC(=O)c3ccco3)s2)cc1 6.39%
CC(=O)Nc1nnc(C)s1 9.89%
CC(=O)Nc1nnc(S(N)(=O)=O)s1 1.42%
CC(C)c1ccc(CNC(=O)C(=O)NCC2CCCO2)cc1 (configuration not stated) 14.8%
Cc1cc(NS(=O)(=O)c2ccc(NC(=O)COc3ccccc3[N+](=O)[O-])cc2)no1 7.5%
CN(C)CCC1Sc2ccccc2Oc2ccccc21 (configuration not stated) 17.5%
CC1c2ccccc2SC(CCCN(C)C)c2ccccc21 (configuration not stated) 5.84%
Cc1onc(-c2c(F)cccc2Cl)c1C(=O)NCc1cccs1 5.78%
COc1ccc(S(=O)(=O)N(C)CC(=O)NCCC2=CCCCC2)cc1 4.26%
O=c1[nH]c(/C=C\c2cccc(O)c2)nc(O)c1[N+](=O)[O-] 13.1%
O=[N+]([O-])c1ccc2oc(/C=C/c3ccc(O)cc3)nc2c1 13.2%
NS(=O)(=O)c1ccc(NC(=S)NNC(=O)c2ccc(Br)o2)cc1 4.44%
COc1ccc(Cl)cc1NC(=O)CN(C)CC(=O)Nc1ccc(Br)cc1 3.57%
O=C(NN1C(=O)/C(=C\c2cccnc2)SC1=S)c1ccco1 13.7%
CCOc1ccc(NC(=O)CSc2nnc(C3CC3)n2C)cc1S(=O)(=O)N1CCCCC1 8.28%
COc1ccc(OC)c(CN2CCN(C(=O)c3ccc(F)cc3)CC2)c1 25%
COc1ccccc1N1CCN(C(=O)c2ccncc2)CC1 -0.56%
COc1ccc(Br)cc1CN1CCN(C(=O)c2ccc(OC)c(OC)c2)CC1 21%
COc1ccccc1C(=O)N1CCN(C(=O)c2ccncc2)CC1 1.76%
CCCCOc1ccc(/C=C/C(=O)N(CC)CC(=O)Nc2ccc3c(c2)OCCO3)cc1OC 11.7%
C/C(Cn1nc([N+](=O)[O-])cc1C)=N\NC(=O)COc1ccc(Cl)cc1Cl 6.26%
Cc1ccccc1NC(=O)c1c(C)nn(-c2ccccc2)c1Cl 8.16%
O=C(CSc1ncccn1)NCC1CCCO1 (configuration not stated) 4.06%
COc1cc(OC)c(OC)cc1/C=N/Nc1nc2ccccc2[nH]1 12.8%
COc1cc(/C=N/Nc2nc3ccccc3[nH]c2=O)ccc1O 15.8%
COc1cc(/C=N\Nc2nc3ccccc3[nH]2)cc(OC)c1OC 29%
COc1ccc(O)c(/C=N/Nc2nc3ccccc3[nH]2)c1 1.94%
COc1ccc(NC(=O)c2c(C)nn(Cc3ccccc3)c2Cl)cc1S(=O)(=O)N1CCOCC1 2.08%
